Data taken from article PMC5540273 (PLoS ONE, 2017).

Assays:
Conditions in all cases: concentration: 1 μM, replicates: in singlicate; n = 1
TTK = system: TTK
TXK = system: TXK
[1] = system: TYK2(JH1domain-catalytic)
[2] = system: TYK2(JH2domain-pseudokinase)
TYRO3 = system: TYRO3
ULK1 = system: ULK1
ULK2 = system: ULK2
ULK3 = system: ULK3
VEGFR2 = system: T1, VEGFR2
T1 construct: gene KDR

VPS34 = system: T2, VPS34
T2 construct: gene PIK3C3

VRK2 = system: VRK2
WEE1 = system: WEE1
WEE2 = system: WEE2
WNK1 = system: WNK1
WNK2 = system: WNK2
WNK3 = system: WNK3
WNK4 = system: WNK4
YANK1 = system: T3, YANK1
T3 construct: gene STK32A

YANK2 = system: T4, YANK2
T4 construct: gene STK32B

YANK3 = system: T5, YANK3
T5 construct: gene STK32C
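Further: KINOMEscan kinase panel screen.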

Row | Structure (SMILES) | %Inh (TTK) [%] | %Inh (TXK) [%] | %Inh [1] [%] | %Inh [2] [%] | %Inh (TYRO3) [%] | %Inh (ULK1) [%] | %Inh (ULK2) [%] | %Inh (ULK3) [%] | %Inh (VEGFR2) [%] | %Inh (VPS34) [%] | %Inh (VRK2) [%] | %Inh (WEE1) [%] | %Inh (WEE2) [%] | %Inh (WNK1) [%] | %Inh (WNK2) [%] | %Inh (WNK3) [%] | %Inh (WNK4) [%] | %Inh (YANK1) [%] | %Inh (YANK2) [%] | %Inh (YANK3) [%]
1 | Cn1ccc2ncnc(Oc3ccc(NC(=O)Nc4ccccc4)cc3)c21 | 0 | 1 | 0 | 0 | 0 | 0 | 0 | 3 | 97.8 | 0 | 0 | 0 | 0 | 0 | 0 | 0 | 1 | 17 | 0 | 0
2 | Fc1cc(Cl)ccc1Nc1ccnc2cc(I)ccc12 [GW551191] | 0 | 28 | 13 | 16 | 18 | 3 | 0 | 0 | 6 | 2 | 0 | 8 | 0 | 3 | 11 | 29 | 16 | 16 | 11 | 20
3 | Cl.Oc1ccc(-c2nc(-c3ccccc3)[nH]c2-c2ccncc2)cc1 [SB-428218] | 0 | 8 | 100 | 67 | 0 | 8 | 0 | 6 | 0 | 0 | 64 | 64 | 8 | 0 | 0 | 0 | 60 | 8 | 0 | 21
4 | COc1cccc(-c2cc(-c3c[nH]nc3-c3ccccn3)ccn2)c1 [GW680338] | 23 | 0 | 12 | 9 | 0 | 0 | 0 | 7 | 0 | 0 | 24 | 19 | 4 | 0 | 17 | 26 | 25 | 2 | 0 | 0
5 | Cn1ccc2ncnc(Oc3ccc(Nc4nc5ccccc5[nH]4)cc3)c21 | 2 | 0 | 0 | 0 | 0 | 0 | 0 | 0 | 0 | 0 | 0 | 0 | 19 | 0 | 0 | 0 | 0 | 0 | 0 | 2
6 | Cc1cccc(-c2cc(Nc3ccncc3)c3ccccc3n2)n1 [GSK223675] | 0 | 87 | 0 | 22 | 0 | 13 | 0 | 6 | 15 | 0 | 0 | 20 | 0 | 4 | 0 | 1 | 0 | 2 | 0 | 0
7 | COc1ccc2nc(-c3cccc(C)n3)nc(Nc3ccncc3)c2c1 [GSK204919] | 0 | 9 | 10 | 82 | 4 | 4 | 0 | 2 | 0 | 0 | 33 | 0 | 2 | 5 | 3 | 8 | 9 | 19 | 2 | 18
